# Screening results from PubChem.
# CYP2C9 inh = blockers of cytochrome P450 2C9 activity – biochemical, luminescence, ADME assay, primary screen; CYP2C9 Supersomes, luciferin-H conversion; inhibition, % at 5 µM; 20% of 96,000 active; AID 777, 2007;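 active = blocking of liver enzyme CYP2C9 beyond about 50% at 5 µM, limit read from the data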
# CYP2C19 activ = human CYP2C19 activators, primary screen, biochemical, luminescence. 96,000 tested, under 10 active. recombinant CYP2C19, luciferin-H EGE luminescence; hits give high values; 0 = fully inhibited enzyme, 1 = untreated enzyme. activation factor at 5 µM;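 active = activation factor of at least 2 at 5 µM in the primary screen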;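 also: 0 = wells with 2.5 mM tranylcypromine and 1 = vehicle-only wells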
# Cav32 inh = Cav3.2 calcium influx blockers – cell-based, Fluo-4 calcium fluorescence, FDSS, MLSMR library, primary screen | Cav3.2-expressing cells; hits give low values | B-score at 10 µM | 4% of 100,000 active;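 active = single-dose well whose peak fluorescence ratio is a statistical outlier from its plate by either plate-standardised score or position-corrected B-score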
# Target sequence (O95180 whole entry, looked up): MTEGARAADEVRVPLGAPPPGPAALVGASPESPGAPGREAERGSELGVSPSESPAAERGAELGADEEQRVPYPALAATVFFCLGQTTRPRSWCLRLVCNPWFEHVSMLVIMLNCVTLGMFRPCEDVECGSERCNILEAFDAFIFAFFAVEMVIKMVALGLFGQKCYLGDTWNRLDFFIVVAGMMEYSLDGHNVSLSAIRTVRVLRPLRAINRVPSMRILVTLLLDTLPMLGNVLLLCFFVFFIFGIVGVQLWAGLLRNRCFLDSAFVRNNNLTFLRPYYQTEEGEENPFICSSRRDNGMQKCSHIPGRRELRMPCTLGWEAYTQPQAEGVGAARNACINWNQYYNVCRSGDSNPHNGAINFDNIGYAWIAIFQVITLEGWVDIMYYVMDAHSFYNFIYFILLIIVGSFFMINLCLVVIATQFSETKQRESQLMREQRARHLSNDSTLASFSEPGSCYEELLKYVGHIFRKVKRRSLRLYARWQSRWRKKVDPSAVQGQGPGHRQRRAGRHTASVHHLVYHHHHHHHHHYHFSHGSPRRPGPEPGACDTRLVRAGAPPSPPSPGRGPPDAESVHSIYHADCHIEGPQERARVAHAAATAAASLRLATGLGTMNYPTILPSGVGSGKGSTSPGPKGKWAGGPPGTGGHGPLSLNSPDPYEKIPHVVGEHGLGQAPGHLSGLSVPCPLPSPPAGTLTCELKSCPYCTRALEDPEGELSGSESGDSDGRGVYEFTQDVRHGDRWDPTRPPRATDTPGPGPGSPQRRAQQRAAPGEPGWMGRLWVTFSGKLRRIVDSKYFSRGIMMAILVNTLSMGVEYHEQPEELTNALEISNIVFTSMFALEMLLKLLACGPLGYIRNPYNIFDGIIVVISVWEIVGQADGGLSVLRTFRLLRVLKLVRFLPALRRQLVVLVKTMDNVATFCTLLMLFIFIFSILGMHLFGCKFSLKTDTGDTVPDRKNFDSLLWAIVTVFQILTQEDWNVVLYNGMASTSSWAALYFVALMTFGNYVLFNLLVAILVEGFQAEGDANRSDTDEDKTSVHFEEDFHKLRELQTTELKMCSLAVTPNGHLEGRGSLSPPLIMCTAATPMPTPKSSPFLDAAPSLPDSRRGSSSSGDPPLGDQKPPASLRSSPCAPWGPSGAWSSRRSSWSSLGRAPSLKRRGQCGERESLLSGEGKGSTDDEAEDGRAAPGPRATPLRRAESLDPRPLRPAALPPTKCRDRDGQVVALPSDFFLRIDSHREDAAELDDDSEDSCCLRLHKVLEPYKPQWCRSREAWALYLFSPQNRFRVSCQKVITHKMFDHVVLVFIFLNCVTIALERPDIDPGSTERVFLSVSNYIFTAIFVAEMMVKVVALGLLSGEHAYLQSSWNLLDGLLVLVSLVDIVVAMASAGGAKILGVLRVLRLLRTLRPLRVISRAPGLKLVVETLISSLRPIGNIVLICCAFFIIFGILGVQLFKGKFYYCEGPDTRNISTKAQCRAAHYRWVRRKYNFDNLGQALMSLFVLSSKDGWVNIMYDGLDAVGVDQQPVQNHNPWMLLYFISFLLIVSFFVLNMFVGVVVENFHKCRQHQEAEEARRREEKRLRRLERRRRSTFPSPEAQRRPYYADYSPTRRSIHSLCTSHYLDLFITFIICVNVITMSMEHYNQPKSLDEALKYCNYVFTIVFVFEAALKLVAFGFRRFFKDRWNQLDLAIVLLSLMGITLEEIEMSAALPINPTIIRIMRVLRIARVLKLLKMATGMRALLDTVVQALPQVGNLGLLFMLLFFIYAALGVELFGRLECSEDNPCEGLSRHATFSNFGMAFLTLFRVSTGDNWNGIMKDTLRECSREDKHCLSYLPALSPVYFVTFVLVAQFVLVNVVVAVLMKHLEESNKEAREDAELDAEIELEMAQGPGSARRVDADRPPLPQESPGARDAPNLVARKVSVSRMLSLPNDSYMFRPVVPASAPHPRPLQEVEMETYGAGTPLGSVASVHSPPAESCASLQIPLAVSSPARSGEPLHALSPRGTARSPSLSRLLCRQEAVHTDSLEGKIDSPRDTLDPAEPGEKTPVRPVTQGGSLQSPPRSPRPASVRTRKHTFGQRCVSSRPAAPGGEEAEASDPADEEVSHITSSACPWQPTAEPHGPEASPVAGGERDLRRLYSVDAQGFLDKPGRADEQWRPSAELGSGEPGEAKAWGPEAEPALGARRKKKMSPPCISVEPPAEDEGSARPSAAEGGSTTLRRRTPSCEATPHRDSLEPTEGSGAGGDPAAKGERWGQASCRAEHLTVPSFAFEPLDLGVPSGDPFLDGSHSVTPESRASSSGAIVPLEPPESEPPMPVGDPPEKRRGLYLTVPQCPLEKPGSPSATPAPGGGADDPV
# CYP2C19 inhib = blockers of cytochrome P450 2C19 activity – biochemical, luminescence, ADME assay, primary screen | P33261 | CYP2C19 Supersomes, luciferin-H EGE luminescence, 30 min | inhibition, % at 5 µM | 21% of 96,000 active | AID 778, 2007;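 active = CYP2C19 inhibition above a set limit at 5 µM in the primary screen, cut at about 50% in these data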;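 also: plate controls were negative control wells for no effect and 2.5 mM tranylcypromine positive control for full effect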
# CYP2C9 activ = human CYP2C9 activators, primary screen, biochemical, luminescence; Cytochrome P450 2C9 (Homo sapiens), P11712; recombinant CYP2C9, luciferin-H conversion; hits give high values; factor 1 = untreated enzyme, 0 = blocked; activation factor at 5 µM; 1.4% of 96,000 active; AID 1024, 2008;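 active = activation factor of 2 or more for CYP2C9 at a 5 µM dose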;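 also: 0 = sulfaphenazole-blocked wells and 1 = vehicle-only wells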
# An asterisk follows results filed as active; . = no result given. Only some compounds are listed: those with a hit (about 27% of all), similar ones and a draw of the others.
SMILES,CYP2C9 inh,CYP2C19 activ,Cav32 inh,CYP2C19 inhib,CYP2C9 activ
S=C(c1cn(CCOc2ccccc2)c2ccccc12)N1CCCC1,47.5,0.7,-0.156,25.3,0.5
COc1cc(NC(=O)Cc2cccs2)ccc1-n1cnnn1,3.5,0.5,-0.111,52.8*,1
CCCn1c(SCC(=O)Nc2ccccc2Oc2ccccc2)n[nH]c1=O,74.5*,0.2,0.834,81.3*,0.3
CCOc1ccc2nc(NC(NC(C)=O)(C(=O)OC)C(F)(F)F)sc2c1 (stereo unspecified),5.8,0.4,-2.76,57.8*,0.9
CCCn1c(CN(Cc2ccccc2)Cc2ccccc2)nc2c1c(=O)n(C)c(=O)n2C,86.6*,0.9,-4.36*,8.5,0.1
CCOC(=O)c1ccc(NS(=O)(=O)c2ccc3c(c2)oc(=O)n3C)cc1,.,.,-1.16,.,.
CCC(=O)NC(c1ccc([N+](=O)[O-])cc1)c1c(O)ccc2ccccc12 (stereo unspecified),54.3*,0.1,-1.19,94.4*,0.5
O=S(=O)(NCCSc1ccc(Cl)cc1)c1ccc(F)cc1,56.7*,0.6,-7.68*,37.4,0.4
CCOC(=O)C1=C(CSc2nc(-c3ccccc3)ccc2C#N)OC(N)=C(C#N)C1c1cccnc1 (stereo unspecified),94.5*,0.1,.,92.0*,0.1
CN(Cc1ccccc1)Cc1nc2c(c(=O)n(C)c(=O)n2C)n1Cc1ccccc1Cl,81.2*,0.7,-2.63,25.5,0.2
Cc1ccc(OCC(=O)Nc2ccc(F)cc2)cc1,35.5,0.4,-0.336,57.0*,0.6
CCOC(=O)C1=C(N)Oc2c(oc(CO)cc2=O)C1c1c(F)cccc1Cl (stereo unspecified),58.8*,0.3,1.66,70.7*,0.4
C=CCN1C(=O)C(O)=C(C(C)=O)C1c1ccccc1F (stereo unspecified),14.8,1.2,0.8,-20.4,0.9
O=C(CN1CCN(Cc2ccccc2F)C1=O)NCc1ccco1,-0.2,1,0.885,-0.5,1
Cc1[nH]c2ccccc2c1C(c1ccccn1)N1CCC(C(N)=O)CC1 (stereo unspecified),-6.3,0.5,-0.0425,50.7*,1.1
CCCNC(=O)CN(C)S(=O)(=O)c1c(C)cc(C)cc1C,.,.,1.41,.,.
CCN(CC)CCn1c(NCc2ccco2)nc2ccccc21,12.7,1,0.195,-3.6,0.9
CCOC(=O)C1C(=O)C=C(c2ccc(Br)cc2)CC1c1ccco1 (stereo unspecified),28.3,0.7,-2.24,25.2,0.7
CCOC(=O)N1CCC2(CC1)C(C#N)=C(N)OC1=C2C(=O)CC(C)(C)C1,54.4*,0.8,1.57,23.9,0.5
COc1ccc(OCC(O)CN2CCCCCC2)cc1 (stereo unspecified),.,.,0.196,.,.
COc1cccc(C(=O)O/N=C(\N)c2ccncc2)c1,70.3*,0.2,-0.761,82.3*,0.3
CS(=O)(=O)N1CCC(C(=O)Nc2cccc(C(F)(F)F)c2)CC1,-12.6,1,0.421,4.7,1.1
COCCn1c(SCC(=O)c2ccc(Cl)cc2)nnc1C(C)C,11.2,0.3,-0.289,73.6*,0.9
COc1ccc(-n2c(C)nnc2SCC(=O)N2C(C)CCCC2C)cc1 (stereo unspecified),5.6,1,-1.08,-1.0,0.9
CCOc1ccc(OCc2cccc(C(=O)O)c2)cc1,98.9*,0,0.851,100.0*,0
SMILES,CYP2C9 inh,CYP2C19 activ,Cav32 inh,CYP2C19 inhib,CYP2C9 activ
Cc1cc(C(=O)NC2CCCc3ccccc32)no1 (stereo unspecified),12.9,0.6,0.319,41.2,0.9
COCCn1c(SCC(=O)Nc2cccc(OC)c2)nnc1-c1ccccc1,9.0,0.8,-3.68,21.8,0.9
CC(=O)Cc1ccccc1OC(=O)c1ccco1,-1.2,1,-0.425,4.8,1
CCc1nnc(NC(=O)C2COc3ccccc3O2)s1 (stereo unspecified),55.8*,0.9,-0.0425,14.5,0.4
COc1ccc(NC2=CC(=O)CC(c3ccccc3)C2)c(OC)c1 (stereo unspecified),-22.1,0.4,-0.805,61.9*,1.2
CCC1(C)Cc2c(sc3nc(NC)n(C)c(=O)c23)CO1 (stereo unspecified),18.1,0.4,.,55.8*,0.8
